PRC2 inh: EZH2/PRC2 methyltransferase inhibitors, primary screen, biochemical, DELFIA time-resolved fluorescence, single point; Histone-lysine N-methyltransferase EZH2 (Homo sapiens), Q15910; PRC2 H3K27 methylation, DELFIA TRF, 1 h; inhibition, % at 12.5 µM; 57,000 compounds, 0.35% hits; AID 651548, 2012;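 active = mean inhibition of replicates at least 50% and every single replicate also reaching 50%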;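 note: dimethyl H3K27 on biotinylated H3 21-44 peptide detected by antibody; plate controls were median neutral control wells for no effect and median positive control wells for full effect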
Target sequence (Q15910 whole entry, looked up): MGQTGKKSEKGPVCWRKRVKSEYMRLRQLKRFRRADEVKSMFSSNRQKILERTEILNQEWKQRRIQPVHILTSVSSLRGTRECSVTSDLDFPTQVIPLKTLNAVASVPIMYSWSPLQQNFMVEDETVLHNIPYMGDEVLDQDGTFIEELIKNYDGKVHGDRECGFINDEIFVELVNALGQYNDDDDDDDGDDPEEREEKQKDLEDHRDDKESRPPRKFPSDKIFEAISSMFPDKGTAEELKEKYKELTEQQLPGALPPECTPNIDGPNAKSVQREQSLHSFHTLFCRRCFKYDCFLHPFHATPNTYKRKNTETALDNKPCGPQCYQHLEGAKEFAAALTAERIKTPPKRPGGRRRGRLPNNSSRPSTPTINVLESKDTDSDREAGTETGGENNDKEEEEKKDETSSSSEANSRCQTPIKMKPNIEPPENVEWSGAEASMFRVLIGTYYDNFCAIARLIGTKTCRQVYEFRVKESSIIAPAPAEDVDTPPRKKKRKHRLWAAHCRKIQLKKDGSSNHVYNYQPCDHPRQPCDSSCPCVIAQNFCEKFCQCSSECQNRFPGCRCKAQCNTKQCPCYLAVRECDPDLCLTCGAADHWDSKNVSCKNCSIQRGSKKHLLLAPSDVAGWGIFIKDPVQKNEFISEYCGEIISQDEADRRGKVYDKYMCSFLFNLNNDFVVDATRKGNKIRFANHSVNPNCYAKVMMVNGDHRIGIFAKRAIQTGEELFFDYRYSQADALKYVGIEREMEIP
* = called active by the depositor. Only a selection was taken, and hits are over-represented in it overall.

SMILES	PRC2 inh
CCCCN(CCCC)c1ccc(/C=N/NC(=O)CCCCCCC(=O)OC)cc1	80*
COc1ccc(NC(=O)CSc2n[nH]c(N)n2)cc1Cl	-13
C[C@H]1CCCCO[C@@H](CN(C)C)[C@@H](C)CN([C@@H](C)CO)C(=O)c2cc(NC(=O)Nc3ccc(C(F)(F)F)cc3)ccc2O1	4
COc1cccc2c1C(=O)CC(c1ccccc1)O2 (stereo not given)	-11
COc1ccc(-c2coc3c(OC)c(OC)cc(OC)c3c2=O)cc1	7
O=C(C[C@H]1C=C[C@@H](NC(=O)NC2CCCCC2)[C@H](CO)O1)NCc1ccc(F)cc1	-8
COc1cc(O)cc2c1C(=O)OC(C)C2 (stereo not given)	12
C/C(=C\C(=O)O)CCC1C(C)(O)CCC2C(C)(CO)CCCC12C (stereo not given)	65*
C[C@H](CO)N1C[C@H](C)[C@H](CN(C)Cc2cccc(F)c2)Oc2cc(-c3ccccc3)ccc2S1(=O)=O	38
CO[C@H]1CN(C)C(=O)c2ccc(NC(=O)C3CC3)cc2OC[C@H](C)N(C(=O)c2ccccc2)C[C@@H]1C	-8
COc1ccc(S(=O)(=O)NCc2ccco2)c(Cl)c1Cl	-1
CC1(C)CC[C@]2(C(=O)O[C@@H]3O[C@H](CO)[C@@H](O)[C@H](O)[C@H]3O)CC[C@]3(C)C(=CCC4[C@@]5(C)CC[C@H](O[C@@H]6O[C@H](C(=O)O)[C@@H](O)[C@H](O)[C@H]6O)[C@@](C)(CO)C5CC[C@]43C)C2C1 (stereo not given in full)	3
O=C(COc1ccccc1)Nc1ccc2oc(-c3ccc(Cl)cc3)nc2c1	-12
O=c1c(O[C@@H]2OC[C@H](O)[C@H](O)[C@H]2O)c(-c2ccc(O)cc2)oc2cc(O)cc(O)c12	100*
O=C1CCCc2c1n(CCN(Cc1ccccc1)Cc1ccccc1)c1ccc(Cl)cc21	-6
COCC(=O)Nc1ccc2c(c1)C(=O)N(C)C[C@@H](OC)[C@H](C)CN(Cc1cncnc1)[C@H](C)CO2	-13
O=C(Oc1ccc([C@@H]2Oc3cc(O)cc(O)c3C[C@H]2O)cc1O)c1cc(O)c(O)c(O)c1	99*
O=C(NO)c1cccc(C(=O)N/N=C/c2ccc(O)c(O)c2O)c1	95*
O=C(NO)c1ccc(C(=O)N/N=C/c2cccc(O)c2O)cc1	76*
C[C@H]1CN([C@@H](C)CO)C(=O)c2cc(-c3ccncc3)cnc2O[C@@H]1CN(C)C(=O)c1ccncc1	19
Cc1ccc(N(C(=O)COc2ccc(C(C)(C)C)cc2)C2C=CS(=O)(=O)C2)cc1 (stereo not given)	-9
N#Cc1cc2c(nc1SCC(=O)Nc1ccccc1C(F)(F)F)CCC2	10
O=C(NO)c1cccc(C(=O)N/N=C/c2ccc(O)c3ccccc23)c1	-3
CC(C)(O)C(O)COc1c2ccoc2cc2oc(=O)ccc12 (stereo not given)	7
COC(=O)[C@@H](O)[C@H]1[C@@]2(C)C[C@]3(O)C4[C@@H](O[C@]56CC(=O)O[C@@H](c7ccoc7)[C@@]5(C)CCC([C@]46O)[C@]13C)[C@H]2O (stereo not given in full)	100*
SMILES	PRC2 inh
O=c1oc2ccccc2cc1-c1csc(Cc2nc3c(s2)CCCC3)n1	4
C[C@@H]1CN([C@H](C)CO)C(=O)c2cccc(NC(=O)C3CCCCC3)c2O[C@@H]1CN(C)S(=O)(=O)c1ccc(Cl)cc1	-13
COC(=O)C1=CO[C@@H](O[C@@H]2O[C@H](CO)[C@@H](O)[C@H](O)[C@H]2O)[C@@H]2[C@@](C)(O)[C@@H](OC(=O)/C=C/c3ccc(OC)c(O)c3)C[C@]12O	52*
COc1cc([C@H]2OC[C@H]3[C@@H]2CO[C@H]3c2ccc(OC)c(OC)c2)ccc1O	9
C[C@@H]1CN([C@H](C)CO)S(=O)(=O)c2ccc(C3=CCCC3)cc2O[C@@H]1CN(C)C(=O)CC1CC1	15
CC1(C)COC(CCC/C=N/NC(=O)CCCCC(=O)NO)OC1	-3
CN(C)C(=O)C[C@H]1C[C@H]2c3cc(NC(=O)Nc4ccccc4)ccc3O[C@H]2[C@@H](CO)O1	23
Cc1ccc(NC(=O)CSc2nc(-c3ccccc3)cc(=O)[nH]2)cc1Cl	14
Cc1cc(=O)oc2c(O)c(O)ccc12	-3
CC(C)(C)ONC(=O)c1cccc(N=[N+]=[N-])c1	3
C[C@H](CO)N1C[C@H](C)[C@H](CN(C)C(=O)NC2CCCCC2)OCc2ccccc2-c2ccccc2C1=O	5
CC1CC(=O)[C@]2(C)CC[C@]3(C)C(C(=O)C(O)C4[C@@]5(C)CC[C@H](O)C(C)(C(=O)O)C5CC[C@]43C)C2C1C (stereo not given in full)	70*
Cc1ccc(S(=O)(=O)N(C)C[C@@H]2Oc3c(NC(=O)NC4CCCCC4)cccc3C(=O)N([C@@H](C)CO)C[C@@H]2C)cc1	-9
O=C(CCCN1C(=O)c2ccccc2C1=O)Nc1ccc(Cl)c(C(F)(F)F)c1	13
COc1c(OC)c(O)c2c(=O)cc(-c3ccc(O)cc3)oc2c1OC	3
Cc1ccc(-c2ccc3c(c2)O[C@@H](CN(C)Cc2ccccc2)[C@@H](C)CN([C@H](C)CO)S3(=O)=O)cc1	44
N#C[C@@H](O[C@@H]1O[C@H](CO)[C@@H](O)[C@H](O)[C@H]1O[C@@H]1O[C@H](CO)[C@@H](O)[C@H](O)[C@H]1O)c1ccccc1	-11
COc1ccc(-c2nc(SCC(=O)Nc3ccc(Br)c(Cl)c3)n[nH]2)cc1	57*
C[C@@H]1CN([C@@H](C)CO)C(=O)Cc2cc(NS(=O)(=O)c3ccc(Cl)cc3)ccc2O[C@H]1CN(C)Cc1ccncc1	5
Cc1ccccc1-c1nc(SCC(=O)Nc2sc3c(c2C#N)CCCC3)n[nH]1	55*
O=[N+]([O-])c1cccc(S(=O)(=O)NCCOc2cccc3cccnc23)c1	-5
O=[N+]([O-])c1cccc(S(=O)(=O)NCCOc2ccccc2-c2ccccc2)c1	53*
N#Cc1ccc(/C=N/NC(=O)CCCCCC(=O)O)cc1	-10
O=C(CCCCC(=O)N/N=C/c1cccc(O)c1O)NO	4
C[C@@H]1CN([C@H](C)CO)C(=O)c2cc(N(C)C)ccc2O[C@@H]1CN(C)C(=O)Nc1ccc2c(c1)OCO2	-3
SMILES	PRC2 inh
CN1CCN(C(=O)C[C@@H]2C=C[C@@H](NC(=O)Cc3ccccn3)[C@@H](CO)O2)CC1	0
COCCNC(=O)C[C@@H]1C[C@H]2c3cc(NC(=O)c4cccnc4)ccc3O[C@H]2[C@@H](CO)O1	19
CC(=O)c1cccc(NC(=O)CSc2nc(-c3ccccc3)c(-c3ccccc3)o2)c1	31
COCC(=O)Nc1ccc2c(c1)C(=O)N(C)C[C@@H](OC)[C@@H](C)CN(Cc1ccccn1)[C@@H](C)CO2	-4
O=C(CCCCCCC(=O)Nc1ccc(CO)cc1)NOCc1ccccc1	4
CO[C@H]1CN(C)C(=O)c2cc(NC(=O)c3ccccc3F)ccc2OC[C@@H](C)N(CC2CC2)C[C@@H]1C	-3
COc1ccc(C)cc1S(=O)(=O)N(C)CC(=O)Nc1cccc(F)c1	-5
C[C@@H]1CN([C@H](C)CO)S(=O)(=O)c2ccc(C#CC3CC3)cc2O[C@H]1CN(C)Cc1cccc(F)c1	19
COc1ccc(Cl)cc1NC(=O)CSc1nc2ccccc2n1-c1ccccc1	1
